# What was measured:
# Settings in all cases: concentration: 1 μM, replicates: in singlicate; n = 1
# KIT-autoinhibited = tested on: KIT-autoinhibited
# KIT = tested on: KIT
# LATS1 = tested on: LATS1
# LATS2 = tested on: LATS2
# LCK = tested on: LCK
# LIMK1 = tested on: LIMK1
# LIMK2 = tested on: LIMK2
# LKB1 = tested on: T1, LKB1
# T1 construct: gene STK11
# LOK = tested on: T2, LOK
# T2 construct: gene STK10
# LRRK2 = tested on: LRRK2
# LTK = tested on: LTK
# LYN = tested on: LYN
# LZK = tested on: T3, LZK
# T3 construct: gene MAP3K13
# MAK = tested on: MAK
# MAP3K15 = tested on: MAP3K15
# MAP3K1 = tested on: MAP3K1
# MAP3K2 = tested on: MAP3K2
# MAP3K3 = tested on: MAP3K3
# MAP3K4 = tested on: MAP3K4
# MAP4K2 = tested on: MAP4K2
# 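Also: KINOMEscan kinase panel screen.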
SMILES,%Inh (KIT-autoinhibited),%Inh (KIT),%Inh (LATS1),%Inh (LATS2),%Inh (LCK),%Inh (LIMK1),%Inh (LIMK2),%Inh (LKB1),%Inh (LOK),%Inh (LRRK2),%Inh (LTK),%Inh (LYN),%Inh (LZK),%Inh (MAK),%Inh (MAP3K15),%Inh (MAP3K1),%Inh (MAP3K2),%Inh (MAP3K3),%Inh (MAP3K4),%Inh (MAP4K2)
Cc1cn2c(=O)cc(N3CCOCC3)nc2n1Cc1cccc(Cl)c1Cl [GSK2334006],0%,39%,0%,0%,46%,0%,6%,0%,0%,30%,7%,4%,0%,9%,2%,18%,6%,0%,0%,0%
Cc1ccc(C(=O)NCC(N)=O)cc1-n1c(C)cc(OCc2ccc(F)cc2F)c(Br)c1=O,0%,6%,13%,0%,25%,16%,0%,0%,26%,0%,27%,18%,0%,11%,0%,0%,0%,0%,22%,0%
O=C1Cc2cc(Nc3nc(NCc4cccc(S(=O)(=O)C(F)(F)F)c4)ncc3C(F)(F)F)ccc2N1,0%,16%,11%,0%,0%,1%,9%,0%,1%,11%,6%,0%,25%,15%,21%,2%,12%,0%,6%,0%
Cc1nnc(-c2ccc3occ(-c4ccc(C(C)O)cc4)c3c2)o1 (centres unmarked),0%,11%,15%,12%,2%,29%,0%,7%,4%,4%,0%,18%,0%,0%,0%,10%,3%,19%,9%,20%
COc1ccc(COc2cc(-n3cnc4ccccc43)sc2C(N)=O)cc1 [GSK1024304],0%,23%,0%,0%,16%,10%,7%,1%,0%,10%,6%,0%,0%,0%,0%,0%,0%,0%,20%,0%
CCc1nc(-c2cccc(C)c2)c(-c2ccnc(NCc3ccccc3)c2)s1,0%,26%,21%,0%,0%,0%,0%,0%,19%,3%,0%,8%,0%,26%,3%,0%,0%,0%,0%,3%
COc1cc(Nc2nccc(N3CCC(NC(=O)c4cccc(NC(C)=O)c4)C3)n2)cc(OC)c1OC (centres unmarked) [GSK1379754],8%,70%,0%,0%,30%,16%,0%,0%,0%,12%,20%,1%,0%,18%,0%,0%,10%,0%,14%,0%
